# GPT2 inh: GPT2 alanine aminotransferase inhibition. Q8TD30. Recombinant GPT2, coupled pyruvate oxidase/HRP Amplex Red fluorescence. Potency, µM (titrated, usually from 57.7 µM), without a hit: at the highest dose activity change, negative = inhibition, usual class: inhibitors. actives 0.25% (n = 100,000). AID 1671188; note: nearly all actives have a fitted effect of over 60% in size
#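 Fluorescence of coupled pyruvate oxidase/HRP/Amplex Red system (50uM Amplex, 30 min, dark) reports pyruvate formed by GPT2. Enzyme reaction: 10ng/uL GPT2, 2mM L-alanine, 250uM a-KG, 30 min room temperature, pH 7.5; 50uM AOA control.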
# HEK cytotox: HEK 293 cell cytotoxicity. Potency, µM (series often up to 115 µM), without a hit: at the top dose activity change, negative = cytotoxicity, hits mostly inhibitors. actives 6.6% (n = 94,000). HEK 293 viability, ATP luminescence (CellTiter-Glo), 48-72 h. AID 1345083; note: nearly all actives have a fitted effect of over 60% in size
#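 Read-out: CellTiter-Glo ATP luminescence. Cells: HEK 293, 250 cells/well. Exposure: 48 or 72 hr, 37 degree Celsius.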
# 3T3 cytotox: cytotoxic compounds in NIH 3T3 cells; NIH 3T3 viability, CellTiter-Glo ATP luminescence, 48-72 h; Potency, µM (highest dose often 96.7 µM), inactives show top-dose activity change, negative = cytotoxicity, usual class: inhibitors; actives 4.3% (n = 94,000); note: nearly all actives have a fitted effect of over 55% in size
#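 ATP-dependent luminescence (CellTiter-Glo) served as the viability signal for NIH 3T3 cells treated with compound for 48 or 72 hr at 37 °C.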
# FLuc inh: Photinus pyralis luciferase inhibition. P08659. purified P. pyralis luciferase, luminescence, biochemical. Potency, µM (doses to about 115 µM), actives largely listed as inhibitors. actives 2.5% (n = 76,000). AID 1347043; note: nearly all actives have a fitted effect of over 65% in size
# Target sequence (P08659 whole entry, looked up): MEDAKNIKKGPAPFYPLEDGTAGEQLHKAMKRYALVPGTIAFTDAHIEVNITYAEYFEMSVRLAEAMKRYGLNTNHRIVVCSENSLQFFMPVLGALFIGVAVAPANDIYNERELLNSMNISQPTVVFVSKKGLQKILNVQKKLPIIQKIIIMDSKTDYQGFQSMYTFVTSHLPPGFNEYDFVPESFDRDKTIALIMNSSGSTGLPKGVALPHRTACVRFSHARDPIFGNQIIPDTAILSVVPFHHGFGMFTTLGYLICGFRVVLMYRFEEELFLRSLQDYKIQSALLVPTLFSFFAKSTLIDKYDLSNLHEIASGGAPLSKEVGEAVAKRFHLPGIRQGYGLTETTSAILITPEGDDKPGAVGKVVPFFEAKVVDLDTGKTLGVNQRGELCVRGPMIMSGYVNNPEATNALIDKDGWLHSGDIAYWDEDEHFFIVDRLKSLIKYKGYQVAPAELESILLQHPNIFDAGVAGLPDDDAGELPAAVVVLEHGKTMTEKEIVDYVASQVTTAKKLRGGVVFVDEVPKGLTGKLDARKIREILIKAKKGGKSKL
#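 Luminescence read by CCD imager after adding enzyme (10nM final) to wells holding compound, titrated in qHTS. Substrates 10uM each D-luciferin and ATP; buffer 50mM Tris acetate pH 7.5, 10mM Mg acetate, Tween-20, BSA.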
# NPR1 antag: antagonists of human natriuretic peptide receptor Npr1 | P16066 | HEK293 hNpr1 GloSensor cGMP, ANP-stimulated luminescence | Potency, µM (titrated, usually from 46.3 µM), for the others: at the top dose activity change, negative = inhibition, usual class: inhibitors | actives 1.6% (n = 76,000); calls by dose curve; note: nearly all actives have a fitted effect of over 60% in size
#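 HEK293 cells stably expressing human Npr1 and cGMP GloSensor pGS-40F, loaded 2 h with 2% GloSensor reagent, given compound 30 min at room temperature. Luminescence read before and 20 min after 0.1 nM hNppA.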
# The depositor's hits bear a star; i = inactive; ? = inconclusive; nt = not tested or not shown; [ ] = another dose, or the depositor's remark. Hits are enriched below; roughly 10% of the tested compounds scored in any of these assays. Unless noted, calls come from the whole dose curve; as a rule, active = well fitted curve in the direction sought with a large enough effect; inconclusive = small, poorly fitted or top-dose-only effect, or another doubt; inactive = no such curve, though single readings can be large; an effect the other way counts as inactive or inconclusive. % is set by controls: 0 for no effect and ±100 for the full control effect; potency is the fitted concentration of half-maximal effect.
SMILES,GPT2 inh,HEK cytotox,3T3 cytotox,FLuc inh,NPR1 antag
CN(C)c1cccc(-c2cnc(NC(=O)C3(c4ccccc4)CC3)c3c2CCO3)c1,i,?,?,i,-3%[70.6 µM]
Cc1sc2ccn(C)c(=O)c2c1C(=O)N1CCN(c2ccc(Cl)cc2)CC1,i,79µM*,-15%,i,-11%
O=C(c1cccs1)N1CCCn2cc(-c3ccccc3F)nc21,-4%,?,-6%,22µM*,-4%
N#Cc1ccc(C(=O)Nc2ccc3c(N4CCCCC4)ncnc3c2)cc1,i,?,-12%,i,2%
COc1ccc(NC(=O)c2cnc3n[nH]c(-c4ccc(OC)cc4C)c3n2)cc1,i,?,45µM*,i,4%[70.6 µM]
COc1cccc(C(=O)NC(C(=O)N2CCCCC2)C2CCN(C(=O)c3ccc(Cl)cc3)CC2)c1 (stereo not drawn),i,?,-20%,i,-12%
Cc1ncsc1C(=O)N1CCC2(CC1)OC(=O)N(Cc1ccccc1F)C2(C)c1ccccc1 (stereo not drawn),-25%,-29%,10µM*,i,2%
COc1ccc(CN2C=C(C(=O)OCc3nc(-c4ccc(F)cc4)no3)C(C)=NS2(=O)=O)cc1,i,?,?,i,?
Cc1cc(C)c(CNC(=O)c2nc(-c3ccc(CN(C)C)cc3)cc3c2ccn3C(C)C)c(=O)[nH]1,-27%,?,14µM*,i,-2%
COc1cccc(-c2ccc(C(=O)N3CCC(C(=O)NCc4ccc5c(c4)OCO5)CC3)cc2)c1,-7%,?,?,nt,nt
CC1Oc2ccc(NC(=O)c3cccc(F)c3)cc2CN(Cc2ccc3c(c2)OCO3)C1=O (stereo not drawn),i,40µM*,?,i,-25%
O=C(O)Cn1ccc2cc(OCC3CCN(C(=O)CCC(F)(F)F)CC3)cnc21,?,-11%[172 µM],89µM*,i,-9%[70.6 µM]
Cc1cc(-c2ccc(F)c(C(N)=O)c2)cc(C(C)(C)C)c1,1%[11.5 µM],45µM*,?,i,11%
CC(=O)NC1(C)CCN(Cc2cccc(Nc3ccccc3)c2)C1 (stereo not drawn),-19%[88.5 µM],?,?,i,-7%[70.6 µM]
O=C1c2cnc(-c3cc(F)cc(F)c3)nc2OCCN1Cc1ccc(F)cc1F,i,?,-22%[138 µM],i,-19%[70.6 µM]
CC(=O)N1CC2(CCCN2Cc2ccc(Cl)cc2)Cc2ccccc21 (stereo not drawn),-8%,?,?,nt,nt
CC(Oc1ccccc1)C(=O)N1CCCN(c2cc(-c3ccc(Cl)cc3)[nH]n2)CC1 (stereo not drawn),-16%,40µM*,?,i,?
Cc1ccc(CCNC(=O)C2CCN(C(=O)c3nnn4c3COC(c3ccc(C)cc3)C4)CC2)cc1 (stereo not drawn),-3%,-9%,-11%,8.9µM*,1%
COc1cccc(NC(=O)C2(C)CCc3cnc(NCc4ccccc4)nc32)c1 (stereo not drawn),-10%[88.5 µM],71µM*,?,i,-24%[70.6 µM]
Cc1noc(=O)c2ccc(NC(=O)C(O)(CC(C)(C)c3cccc4c3OCC4)C(F)(F)F)cc12 (stereo not drawn),2%,nt,nt,nt,nt
CCOC(=O)[C@@H]1[C@@H](OC(N)=O)C(=O)N(C(C)C)C12CCN(S(=O)(=O)c1cccs1)CC2,nt,i,?,nt,nt
Cc1cc(OC2CN(C(=O)c3ccccn3)C2)ccc1F,4%[88.5 µM],79µM*,?,?,-7%[70.6 µM]
O=C(NC1CCN(c2nccc(Nc3ccccc3Cl)n2)CC1)c1ccccc1,5%,40µM*,?,nt,nt
O=C(Cc1cccs1)NC1CCCc2c1[nH]c1c(Cl)cccc21 (stereo not drawn),-1%,?,32µM*,i,-8%
Cc1ccccc1-c1nccc2c(=O)cc(-c3ccncc3)oc12,-9%[88.5 µM],100µM*,?,i,6%[70.6 µM]
SMILES,GPT2 inh,HEK cytotox,3T3 cytotox,FLuc inh,NPR1 antag
Oc1ccccc1CN1CCOC[C@H]1c1ncc(-c2ccc(F)cc2F)[nH]1,-12%[88.5 µM],79µM*,?,i,-25%[70.6 µM]
Cn1ncc2c(C(=O)NCc3cccs3)cc(-c3ccsc3)nc21,i,?,?,nt,nt
O=C(c1nc2cccnc2n(CCc2ccccc2)c1=O)N1CCN([S+](=O)([O-])c2cccc(C(F)(F)F)c2)CC1,i,i,?,nt,nt
CC1=Nc2cc(C(=O)NCCCN(C)C)ccc2Sc2ccc(F)cc21,-13%,50µM*,?,i,2%
COc1ccc(-c2noc(CC3CCN(C(=O)c4cc(OC)cc(OC)c4)CC3)n2)cc1,i,35µM*,?,i,?
COc1ccc2c(c1)OCC(C(=O)NCCNc1cc(C)ccn1)C2 (stereo not drawn),-1%,-15%,79µM*,i,2%
Cc1ccc(C2Cn3nnc(C(=O)N4CCC(C(=O)NCC(C)C)CC4)c3CO2)cc1 (stereo not drawn),1%,0%,-14%,22µM*,1%
CC(C)C(=O)Nc1ccc(C2(C(=O)NC3CC3)CCCCC2)cc1,-6%,-15%,-10%,i,6%
O=C(C1CCCN(Cc2cccc(-c3cccs3)c2)C1)N1CCN(Cc2ccccc2)CC1 (stereo not drawn),-2%,?,35µM*,nt,nt
COC(=O)[C@@H]1Cc2c([nH]c3ccccc23)[C@H]2C[C@@H](NC(C)C)C[C@@H](c3ccc(C)cc3)N21,i,35µM*,40µM*,i,0%[70.6 µM]
CN1c2cc(C(=O)Nc3ccc(F)c(F)c3)ccc2C(=O)N2CCCCC21 (stereo not drawn),i,-16%,-29%,?,3%
O=C(Nc1ccc(C2(C(=O)NCc3ccc4c(c3)OCO4)CCCCC2)cc1)C1CC1,-7%,?,?,i,4%
O=C(Nc1ccc(F)cc1)c1cccn2cncc12,-21%[88.5 µM],?,-27%[138 µM],45µM*,-1%[70.6 µM]
CN(C)C(=O)c1nc(-c2cccc(C(F)(F)F)c2)c2ccccn12,i,?,?,i,-1%[70.6 µM]
COc1ccc(-c2noc(-c3nc(C)no3)n2)cc1,i,-2%,3%,i,4%
O=C(NC1CCCC1)NC1CCN(c2ccc3nnc(C4CC4)n3n2)C1 (stereo not drawn),nt,-5%,-15%,nt,nt
COc1ccccc1CN1Cc2cc(NC(=O)c3ccc([N+](=O)[O-])cc3)ccc2OC(C)C1=O (stereo not drawn),i,?,?,i,1%
COc1ccccc1N1CCN(C(=O)C(C)[C@@H]2CCc3c(C)cc(OCCN4CCOCC4)c(C)c3C2)CC1 (stereo partly drawn),i,22µM*,?,i,?
